Results filed as inconclusive are left out. Calls of active or inactive are those of the source. The calls were made as follows, unless noted: active = hit-call score of the fitted dose curve at least 0.9, where 1 is the maximum; inactive = score below 0.9.
Columns and labels:
[1] = target: Estrogen-related receptor gamma (Homo sapiens) (UniProt P62508); assay: ATG_ERRg_TRANS: Attagene TRANS-FACTORIAL HepG2 Assay for human Estrogen-Related Receptor gamma (ERRg) (AID 2282977; active = hit-call score of the fitted dose curve at least 0.9, where 1 is the maximum;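 also: hits increase reporter signal over DMSO so potencies reflect activators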); conditions: HepG2 Attagene TRANS reporter, ERRg transactivation
Procedure, shortened: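 Transfect HepG2 with multiple GAL4-UAS reporter transcription units; dose chemicals 24 h; isolate RNA, reverse-transcribe with oligo(dT), PCR-amplify, label with 6-FAM, digest with HpaI; size fragments by capillary electrophoresis. DMSO serves as negative control.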

[2] = target: Glucocorticoid receptor (Homo sapiens) (UniProt P04150); assay: ATG_GR_TRANS: Attagene TRANS-FACTORIAL HepG2 Assay for human Glucocorticoid Receptor (GR) (AID 2282978; active = hit-call score of the fitted dose curve at least 0.9, where 1 is the maximum;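 also: activators score as hits since higher reporter transcript over DMSO is fitted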); conditions: HepG2 Attagene TRANS GR reporter, mRNA transcription
Procedure, shortened: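 Multiplexed TRANS reporter system, HepG2; 24 h exposure; RNA → oligo(dT) RT → reporter-specific PCR → 6-FAM primer extension → HpaI cut → CE fluorescence. Gain-of-signal vs DMSO.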

[3] = target: Oxysterols receptor LXR-alpha (Homo sapiens) (UniProt Q13133); assay: ATG_LXRa_TRANS: Attagene TRANS-FACTORIAL HepG2 Assay for human Liver X Receptor alpha (LXRa) (AID 2282980; active = hit-call score of the fitted dose curve at least 0.9, where 1 is the maximum); conditions: HepG2 Attagene TRANS reporter, LXRa transactivation
Procedure, shortened: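 Transient HepG2 transfectants, 24 h dosing, RT-PCR/CE mRNA reporter quantitation; gain-of-signal vs DMSO.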

[4] = target: Oxysterols receptor LXR-beta (Homo sapiens) (UniProt P55055); assay: ATG_LXRb_TRANS: Attagene TRANS-FACTORIAL HepG2 Assay for human Liver X Receptor beta (LXRb) (AID 2282981; active = hit-call score of the fitted dose curve at least 0.9, where 1 is the maximum); conditions: HepG2 Attagene TRANS GAL4-LXRb reporter, mRNA
Procedure, shortened: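 Transient transfection HepG2 (multiplexed RTUs, GAL4-UAS); NR-Gal4 chimera; 24 h exposure; RNA → RT-PCR → 6-FAM primer extension → HpaI → CE; increase vs DMSO.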

[5] = ATG_M_32_TRANS: Attagene TRANS-FACTORIAL HepG2 Assay for M32 Transcription Factor (Internal Marker) (AID 2282984; active = hit-call score of the fitted dose curve at least 0.9, where 1 is the maximum); conditions: HepG2 Attagene TRANS M32 internal marker reporter
Procedure, shortened: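 Measures reporter mRNA induction in human HepG2 liver cells after 24 h chemical treatment. Transcripts from transiently transfected GAL4-UAS reporter units are amplified, fluorescently labelled and sized by capillary electrophoresis; gain of signal relative to DMSO.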

[6] = target: Transcriptional activator Myb (Homo sapiens) (UniProt P10242); assay: ATG_Myb_CIS: Attagene CIS-FACTORIAL HepG2 Assay for human Myeloblastosis (Myb) Proto-Oncogene Transcription Factor (AID 2282986); conditions: HepG2 Attagene CIS-FACTORIAL Myb reporter transcription; actives raise or lower the signal
Procedure, shortened: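 Endogenous transcription factor activity at a Myb-responsive cis element is reported in human liver HepG2 cells after 24 h chemical treatment. Reporter mRNA is detected by RT-PCR and capillary electrophoresis fluorescence, with DMSO as baseline.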

[7] = target: Nuclear respiratory factor 1 (Homo sapiens) (UniProt Q16656); assay: ATG_NRF1_CIS: Attagene CIS-FACTORIAL HepG2 Assay for human Nuclear Respiratory Factor 1 (NRF1) Orphan Gene (AID 2282987); conditions: HepG2 NRF1 cis-element reporter, Attagene multiplex; actives raise or lower the signal
Procedure, shortened: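 Human hepatoma HepG2 cells carrying transfected promoter-regulated reporter units were incubated with test chemicals for 24 h. Reporter transcripts were measured by RT-PCR plus capillary electrophoresis, and endpoints derived by bidirectional fitting with DMSO as baseline.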

[8] = ATG_NFI_CIS: Attagene CIS-FACTORIAL HepG2 Assay for human Nuclear Factor I (NFI) (AID 2282989); conditions: HepG2 cis-regulatory reporter, NFI response element transcription; actives raise or lower the signal
Procedure, shortened: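 After transient transfection of HepG2 with cis-promoter reporter constructs and 24 h dosing, RNA is reverse-transcribed, amplified, 6-FAM end-labelled and HpaI-digested before capillary analysis. Bidirectional curve fitting against DMSO.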

[9] = target: Myc proto-oncogene protein (Homo sapiens) (UniProt P01106); assay: ATG_Myc_CIS: Attagene CIS-FACTORIAL HepG2 Assay for human Myelocytomatosis (Myc) Proto-Oncogene Transcription Factor (AID 2282990); conditions: HepG2, Attagene cis-reporter transcription factor activity; actives raise or lower the signal
Procedure, shortened: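 Cells of the HepG2 human liver line bear multiple cis-driven reporter transcription units. Reporter mRNA after 24 h exposure is reverse-transcribed, amplified, labelled and resolved by capillary electrophoresis, with gain- or loss-of-signal fitting relative to DMSO.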

[10] = ATG_NF_kB_CIS: Attagene CIS-FACTORIAL HepG2 Assay for human Nuclear Factor Kappa B (NF-kB) (AID 2282991); conditions: HepG2 Attagene cis-factorial NF-kB reporter mRNA; actives raise or lower the signal
Procedure, shortened: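 Multiplexed cis-reporter assay in transiently transfected HepG2. 24 h treatment; RNA isolated, RT-PCR, labelled fragments resolved by CE. DMSO baseline.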

[11] = ATG_NRF2_ARE_CIS: Attagene CIS-FACTORIAL HepG2 Assay for human Nuclear Factor Erythroid 2 Related Factor 2 (NFR2) response to Antioxidant Response Elements (ARE) (AID 2282992); conditions: HepG2 Attagene ARE/NRF2 reporter, transcription factor activity; actives raise or lower the signal
Procedure, shortened: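 Cis-factorial assay: transfected HepG2 reporter library, 24 h dosing, mRNA readout via RT-PCR/CE; DMSO-referenced bidirectional analysis.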

[12] = ATG_Oct_MLP_CIS: Attagene CIS-FACTORIAL HepG2 Assay for human Octamer-Binding Transcription Factor (Oct) (AID 2282993); conditions: HepG2 Attagene cis-factorial Oct reporter, mRNA; actives raise or lower the signal
Procedure, shortened: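 Cells of the HepG2 line express promoter-controlled reporter sequences whose mRNA levels, after 24 h treatment, are measured by RT-PCR and capillary electrophoresis. Increases and decreases are scored relative to DMSO.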

[13] = target: Cellular tumor antigen p53 (Homo sapiens) (UniProt P04637); assay: ATG_p53_CIS: Attagene CIS-FACTORIAL HepG2 Assay for human p53 Transcription Factor (AID 2282994); conditions: HepG2 p53 cis-element reporter, Attagene mRNA; actives raise or lower the signal
Procedure, shortened: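 Using HepG2 hepatoma cells carrying cis-acting multiplexed reporters, mRNA induction is detected after a 24 h exposure. Gain- and loss-of-signal responses are fitted relative to DMSO-treated cells.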

[14] = BSK_3C_TissueFactor: BioMAP Diversity Plus: 3C Assay for Tissue Factor Biomarker Activity (AID 2282997); conditions: BioMAP 3C HUVEC, tissue factor biomarker readout; actives raise or lower the signal
Procedure, shortened: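 Values derive from bidirectional curve fitting against DMSO of Tissue Factor ELISA signals, taken 24 h after dosing primary human umbilical vein endothelial cells.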

[15] = ATG_GAL4_TRANS: Attagene TRANS-FACTORIAL HepG2 Assay for GAL4 (Internal Marker) (AID 2282976; active = hit-call score of the fitted dose curve at least 0.9, where 1 is the maximum); conditions: HepG2 Attagene TRANS GAL4 internal marker reporter
Procedure, shortened: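 Fluorescence from capillary electrophoresis of labelled RT-PCR products quantifies reporter mRNA induction after 24 h dosing of HepG2 cells carrying transfected GAL4-UAS reporter transcription units. Vehicle DMSO serves as baseline.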

[16] = target: Bile acid receptor (Homo sapiens) (UniProt Q96RI1); assay: ATG_FXR_TRANS: Attagene TRANS-FACTORIAL HepG2 Assay for Farnesoid X Receptor (FXR) (AID 2282979; active = hit-call score of the fitted dose curve at least 0.9, where 1 is the maximum;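 also: hits raise reporter mRNA above DMSO so AC50 marks FXR activation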); conditions: HepG2 Attagene TRANS FXR-GAL4 reporter transcription
Procedure, shortened: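 Chimeric FXR-GAL4 activity in transiently transfected human HepG2 liver cells is scored as induction of reporter mRNA after 24 h of dosing. Detection uses RT-PCR with fluorescent labelling and capillary electrophoresis, with DMSO serving as baseline.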

[17] = target: Hepatocyte nuclear factor 4-alpha (Homo sapiens) (UniProt P41235); assay: ATG_HNF4a_TRANS: Attagene TRANS-FACTORIAL HepG2 Assay for human Hepatocyte Nuclear Factor 4 alpha (HNF4a) (AID 2282982; active = hit-call score of the fitted dose curve at least 0.9, where 1 is the maximum); conditions: HepG2 HNF4a transactivation reporter, mRNA readout
Procedure, shortened: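 Readout is fluorescent reporter-transcript fragments resolved by capillary electrophoresis after RT-PCR from HepG2 cells dosed for 24 h. Cells carried transfected GAL4-UAS reporter constructs measuring exogenous NR-GAL4 chimera activity; DMSO served as baseline.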

[18] = ATG_M_06_TRANS: Attagene TRANS-FACTORIAL HepG2 Assay for M06 Transcription Factor (Internal Marker) (AID 2282983; active = hit-call score of the fitted dose curve at least 0.9, where 1 is the maximum;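 also: reporter transcript level by RT-PCR then capillary electrophoresis fluorescence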); conditions: HepG2 Attagene TRANS M06 internal marker reporter
Procedure, shortened: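 Measured by capillary electrophoresis of fluorescently labelled RT-PCR products, this endpoint reflects reporter mRNA in HepG2 cells harbouring exogenous NR-GAL4 reporter constructs after 24 h exposure, with DMSO as baseline.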

[19] = target: Nuclear receptor subfamily 4 group A member 2 (Homo sapiens) (UniProt P43354); assay: ATG_NURR1_TRANS: Attagene TRANS-FACTORIAL HepG2 Assay for human Nuclear Receptor Related Protein 1 (NURR1) (AID 2282985; active = hit-call score of the fitted dose curve at least 0.9, where 1 is the maximum); conditions: HepG2 Attagene TRANS reporter, mRNA readout
Procedure, shortened: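 Transient transfection of HepG2, human liver cells, with multiple GAL4-UAS reporter transcription units. Cells dosed 24 h, RNA isolated, reverse-transcribed, PCR-amplified, FAM-labelled, HpaI-digested, sized by capillary electrophoresis. DMSO served as negative control.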

[20] = ATG_Hpa5_TRANS: Attagene TRANS-FACTORIAL HepG2 Assay for human GAL4-Hpa5 Hepatocyte Transcription Factor Basal Promoter (AID 2282975; active = hit-call score of the fitted dose curve at least 0.9, where 1 is the maximum;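 also: hits are increases in reporter mRNA over DMSO baseline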); conditions: HepG2 Attagene GAL4-Hpa5 transcription reporter
Procedure, shortened: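 Basal-promoter GAL4 background control within the HepG2 trans-factorial panel of transiently transfected reporter units. Reporter mRNA is measured 24 h after dosing by RT-PCR and capillary electrophoresis, fitted for gain of signal versus DMSO.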

Sequence of Cellular tumor antigen p53 (Homo sapiens) (P04637 whole entry, looked up): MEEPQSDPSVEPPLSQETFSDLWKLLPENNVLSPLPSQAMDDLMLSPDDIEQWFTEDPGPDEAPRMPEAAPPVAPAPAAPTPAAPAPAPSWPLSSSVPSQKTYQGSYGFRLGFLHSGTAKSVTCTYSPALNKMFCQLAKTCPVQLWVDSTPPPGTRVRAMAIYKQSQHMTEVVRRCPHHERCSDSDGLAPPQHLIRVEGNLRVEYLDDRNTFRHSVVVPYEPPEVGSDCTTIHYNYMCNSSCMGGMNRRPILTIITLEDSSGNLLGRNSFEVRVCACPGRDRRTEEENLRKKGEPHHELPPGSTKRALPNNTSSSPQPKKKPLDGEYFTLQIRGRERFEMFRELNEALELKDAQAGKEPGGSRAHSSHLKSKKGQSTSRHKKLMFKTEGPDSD
Sequence of Myc proto-oncogene protein (Homo sapiens) (P01106 whole entry, looked up): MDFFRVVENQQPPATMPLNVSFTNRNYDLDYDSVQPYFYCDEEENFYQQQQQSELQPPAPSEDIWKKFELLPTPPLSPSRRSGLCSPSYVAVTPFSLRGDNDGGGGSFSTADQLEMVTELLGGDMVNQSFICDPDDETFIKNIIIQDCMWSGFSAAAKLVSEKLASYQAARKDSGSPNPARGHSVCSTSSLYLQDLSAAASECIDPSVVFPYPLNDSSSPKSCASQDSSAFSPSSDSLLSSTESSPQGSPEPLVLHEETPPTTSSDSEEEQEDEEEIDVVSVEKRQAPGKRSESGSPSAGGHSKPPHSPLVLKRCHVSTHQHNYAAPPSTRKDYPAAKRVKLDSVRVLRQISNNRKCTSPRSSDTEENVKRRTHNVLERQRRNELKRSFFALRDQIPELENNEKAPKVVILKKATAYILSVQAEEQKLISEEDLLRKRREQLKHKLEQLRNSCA
Sequence of Oxysterols receptor LXR-beta (Homo sapiens) (P55055 whole entry, looked up, the tested form may be a part): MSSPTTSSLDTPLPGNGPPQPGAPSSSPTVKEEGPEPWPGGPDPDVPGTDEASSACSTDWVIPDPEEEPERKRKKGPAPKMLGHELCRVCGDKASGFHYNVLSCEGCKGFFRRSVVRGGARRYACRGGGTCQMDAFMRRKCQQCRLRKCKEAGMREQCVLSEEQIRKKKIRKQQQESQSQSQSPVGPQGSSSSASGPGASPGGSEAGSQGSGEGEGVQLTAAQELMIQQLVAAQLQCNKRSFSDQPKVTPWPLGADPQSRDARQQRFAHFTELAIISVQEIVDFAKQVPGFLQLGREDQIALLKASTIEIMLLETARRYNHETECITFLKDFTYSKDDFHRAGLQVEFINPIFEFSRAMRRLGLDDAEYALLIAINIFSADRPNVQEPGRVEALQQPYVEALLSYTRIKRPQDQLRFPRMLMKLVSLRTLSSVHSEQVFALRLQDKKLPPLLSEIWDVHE
Sequence of Estrogen-related receptor gamma (Homo sapiens) (P62508 whole entry, looked up, the tested form may be a part): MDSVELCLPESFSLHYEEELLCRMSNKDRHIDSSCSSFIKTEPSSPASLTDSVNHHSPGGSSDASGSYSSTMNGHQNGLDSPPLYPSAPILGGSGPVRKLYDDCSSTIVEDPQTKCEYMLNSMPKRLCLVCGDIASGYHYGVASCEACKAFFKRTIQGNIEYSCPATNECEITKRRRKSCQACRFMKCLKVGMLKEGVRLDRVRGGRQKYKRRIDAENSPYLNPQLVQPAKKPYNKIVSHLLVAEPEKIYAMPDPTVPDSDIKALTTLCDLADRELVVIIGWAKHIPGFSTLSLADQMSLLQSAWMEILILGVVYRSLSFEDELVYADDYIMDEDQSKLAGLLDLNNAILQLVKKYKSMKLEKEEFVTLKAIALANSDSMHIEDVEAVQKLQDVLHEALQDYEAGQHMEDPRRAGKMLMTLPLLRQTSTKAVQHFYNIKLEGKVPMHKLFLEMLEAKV
Sequence of Oxysterols receptor LXR-alpha (Homo sapiens) (Q13133 whole entry, looked up): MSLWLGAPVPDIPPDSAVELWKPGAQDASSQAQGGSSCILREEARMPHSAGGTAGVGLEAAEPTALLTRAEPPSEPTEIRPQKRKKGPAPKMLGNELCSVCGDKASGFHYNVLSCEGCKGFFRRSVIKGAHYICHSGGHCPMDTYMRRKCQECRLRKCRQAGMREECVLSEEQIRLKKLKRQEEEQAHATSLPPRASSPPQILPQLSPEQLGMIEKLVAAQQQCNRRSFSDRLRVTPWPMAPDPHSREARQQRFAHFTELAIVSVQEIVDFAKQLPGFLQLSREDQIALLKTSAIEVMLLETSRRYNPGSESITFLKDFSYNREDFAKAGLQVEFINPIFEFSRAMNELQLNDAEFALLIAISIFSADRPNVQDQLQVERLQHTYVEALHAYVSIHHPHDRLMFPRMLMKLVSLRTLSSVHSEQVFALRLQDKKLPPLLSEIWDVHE
Sequence of Nuclear respiratory factor 1 (Homo sapiens) (Q16656 whole entry, looked up): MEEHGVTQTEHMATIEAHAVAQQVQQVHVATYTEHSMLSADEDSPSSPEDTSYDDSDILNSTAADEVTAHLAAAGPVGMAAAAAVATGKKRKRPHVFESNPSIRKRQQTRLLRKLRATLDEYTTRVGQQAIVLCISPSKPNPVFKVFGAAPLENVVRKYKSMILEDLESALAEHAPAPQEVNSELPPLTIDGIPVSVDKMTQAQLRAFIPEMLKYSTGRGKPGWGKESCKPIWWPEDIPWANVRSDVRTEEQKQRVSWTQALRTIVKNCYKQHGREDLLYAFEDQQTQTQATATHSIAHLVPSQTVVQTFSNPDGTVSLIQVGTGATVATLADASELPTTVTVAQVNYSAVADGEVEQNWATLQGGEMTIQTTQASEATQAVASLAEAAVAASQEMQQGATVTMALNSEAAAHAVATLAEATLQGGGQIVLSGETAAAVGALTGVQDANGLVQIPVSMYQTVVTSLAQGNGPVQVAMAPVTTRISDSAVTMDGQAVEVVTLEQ
Sequence of Transcriptional activator Myb (Homo sapiens) (P10242 whole entry, looked up): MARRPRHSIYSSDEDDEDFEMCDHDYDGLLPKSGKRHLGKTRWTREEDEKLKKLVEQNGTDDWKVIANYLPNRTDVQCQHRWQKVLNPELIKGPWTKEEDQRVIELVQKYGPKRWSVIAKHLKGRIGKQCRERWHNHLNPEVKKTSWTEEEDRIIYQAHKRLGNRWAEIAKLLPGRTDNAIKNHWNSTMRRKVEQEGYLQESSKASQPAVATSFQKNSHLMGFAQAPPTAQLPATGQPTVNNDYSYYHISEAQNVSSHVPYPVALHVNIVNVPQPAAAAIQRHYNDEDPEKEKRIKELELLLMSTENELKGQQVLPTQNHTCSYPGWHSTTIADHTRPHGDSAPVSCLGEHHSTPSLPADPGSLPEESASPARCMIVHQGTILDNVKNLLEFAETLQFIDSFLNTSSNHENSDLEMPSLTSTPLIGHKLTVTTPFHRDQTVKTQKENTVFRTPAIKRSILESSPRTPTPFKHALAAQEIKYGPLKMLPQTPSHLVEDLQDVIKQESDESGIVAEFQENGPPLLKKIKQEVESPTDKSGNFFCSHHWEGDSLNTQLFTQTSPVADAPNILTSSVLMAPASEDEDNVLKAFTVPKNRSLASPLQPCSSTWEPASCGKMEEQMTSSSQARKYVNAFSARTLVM
Sequence of Bile acid receptor (Homo sapiens) (Q96RI1 whole entry, looked up, the tested form may be a part): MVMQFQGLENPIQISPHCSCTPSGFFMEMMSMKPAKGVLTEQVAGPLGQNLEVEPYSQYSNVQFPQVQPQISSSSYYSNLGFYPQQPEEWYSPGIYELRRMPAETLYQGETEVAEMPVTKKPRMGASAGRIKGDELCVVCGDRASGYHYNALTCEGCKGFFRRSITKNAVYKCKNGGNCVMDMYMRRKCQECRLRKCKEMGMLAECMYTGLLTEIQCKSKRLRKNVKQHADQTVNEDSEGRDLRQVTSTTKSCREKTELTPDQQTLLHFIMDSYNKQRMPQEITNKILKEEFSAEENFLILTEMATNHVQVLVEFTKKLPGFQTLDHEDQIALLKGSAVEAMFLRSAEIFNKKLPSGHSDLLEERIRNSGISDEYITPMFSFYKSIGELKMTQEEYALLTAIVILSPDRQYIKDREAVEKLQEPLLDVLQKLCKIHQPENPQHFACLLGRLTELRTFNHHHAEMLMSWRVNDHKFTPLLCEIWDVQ
Sequence of Glucocorticoid receptor (Homo sapiens) (P04150 whole entry, looked up): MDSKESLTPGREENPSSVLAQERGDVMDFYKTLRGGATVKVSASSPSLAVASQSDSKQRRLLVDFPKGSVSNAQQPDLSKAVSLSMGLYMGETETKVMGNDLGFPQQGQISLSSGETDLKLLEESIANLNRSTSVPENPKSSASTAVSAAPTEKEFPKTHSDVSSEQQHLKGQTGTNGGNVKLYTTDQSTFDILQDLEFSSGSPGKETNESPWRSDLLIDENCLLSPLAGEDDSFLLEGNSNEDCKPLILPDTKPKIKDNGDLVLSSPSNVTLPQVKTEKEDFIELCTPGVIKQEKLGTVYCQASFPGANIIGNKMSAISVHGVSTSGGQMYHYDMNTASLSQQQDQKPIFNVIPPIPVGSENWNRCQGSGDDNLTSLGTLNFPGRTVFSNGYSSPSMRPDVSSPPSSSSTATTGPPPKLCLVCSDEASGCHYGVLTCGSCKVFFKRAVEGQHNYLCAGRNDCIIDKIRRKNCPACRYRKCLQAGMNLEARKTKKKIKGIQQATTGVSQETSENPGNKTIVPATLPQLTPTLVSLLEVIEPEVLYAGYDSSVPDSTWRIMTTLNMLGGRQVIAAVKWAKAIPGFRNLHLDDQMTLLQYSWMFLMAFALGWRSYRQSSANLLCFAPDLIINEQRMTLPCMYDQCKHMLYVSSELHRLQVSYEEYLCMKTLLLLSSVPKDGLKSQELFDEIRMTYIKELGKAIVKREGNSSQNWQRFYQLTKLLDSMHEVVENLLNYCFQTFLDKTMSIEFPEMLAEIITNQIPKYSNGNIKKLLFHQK

For `N#Cc1c(Cl)cccc1Cl`, the outcome [1] was “inactive”, the outcome [2] was “inactive” and the outcome [3] was “inactive”. For the same compound, the outcome [4] was “inactive”, the outcome [5] was “inactive” and the outcome [6] was “inactive”. For the same compound, the outcome [7] was “inactive”, the outcome [8] was “inactive” and the outcome [9] was “inactive”. The outcome [10] was “inactive”, the AC50 [11] was 13.7 µM (active) and the outcome [12] was “inactive”. For the same compound, the outcome [13] was “inactive” and the outcome [14] was “inactive”.

With `COP(=S)(OC)Oc1ccc([N+](=O)[O-])c(C)c1` the outcome [15] was “inactive”, the outcome [1] was “inactive” and the outcome [2] was “inactive”. For the same compound, the outcome [16] was “inactive”, the outcome [3] was “inactive” and the outcome [4] was “inactive”. The outcome [17] was “inactive”, the outcome [18] was “inactive” and the outcome [5] was “inactive”. For the same compound, the outcome [19] was “inactive”, the outcome [6] was “inactive” and the outcome [7] was “inactive”. For the same compound, the outcome [8] was “inactive”, the outcome [9] was “inactive” and the AC50 [11] was 19.1 µM (active). For the same compound, the AC50 [12] was 50 µM (active), the outcome [13] was “inactive” and the outcome [14] was “inactive”.

With `Nc1cnn(-c2ccccc2)c(=O)c1Cl` the outcome [20] was “inactive”, the outcome [3] was “inactive” and the outcome [4] was “inactive”. For the same compound, the outcome [5] was “inactive”, the outcome [6] was “inactive” and the outcome [7] was “inactive”. The outcome [8] was “inactive”, the outcome [10] was “inactive” and the outcome [11] was “inactive”. The outcome [12] was “inactive”, the outcome [13] was “inactive” and the outcome [14] was “inactive”.

In the case of `COc1cc(OC)nc(NC(=O)NS(=O)(=O)c2ncccc2OCC(F)(F)F)n1`, the outcome [1] is reported as “inactive”, the outcome [2] is reported as “inactive” and the outcome [16] is reported as “inactive”. For the same compound, the outcome [3] was “inactive”, the outcome [4] was “inactive” and the outcome [5] was “inactive”. For the same compound, the outcome [19] was “inactive”, the outcome [6] was “inactive” and the outcome [7] was “inactive”. For the same compound, the outcome [8] was “inactive”, the outcome [10] was “inactive” and the outcome [11] was “inactive”. For the same compound, the outcome [12] was “inactive”, the outcome [13] was “inactive” and the outcome [14] was “inactive”.

With `CN=C=S` the outcome [1] was “inactive”, the outcome [16] was “inactive” and the outcome [3] was “inactive”. The outcome [4] was “inactive”, the outcome [17] was “inactive” and the outcome [18] was “inactive”. The outcome [5] was “inactive”, the outcome [6] was “inactive” and the outcome [7] was “inactive”. For the same compound, the outcome [8] was “inactive”, the outcome [10] was “inactive” and the AC50 [11] was 13.8 µM (active). The AC50 [12] was 26.1 µM (active), the outcome [13] was “inactive” and the outcome [14] was “inactive”.

In the case of `C=CCOC(=O)C(C)(C)OC(=O)c1cc(-n2c(=O)cc(C(F)(F)F)n(C)c2=O)ccc1Cl`, the outcome [1] is reported as “inactive”, the outcome [4] is reported as “inactive” and the outcome [6] is reported as “inactive”. For the same compound, the outcome [7] was “inactive”, the outcome [8] was “inactive” and the AC50 [11] was 21.9 µM (active). For the same compound, the outcome [12] was “inactive”, the outcome [13] was “inactive” and the outcome [14] was “inactive”.

For `Clc1cccc(C(Cl)(Cl)Cl)n1`, the outcome [16] was “inactive”, the outcome [3] was “inactive” and the outcome [4] was “inactive”. The outcome [18] was “inactive”, the outcome [5] was “inactive” and the outcome [6] was “inactive”. For the same compound, the outcome [7] was “inactive”, the outcome [8] was “inactive” and the outcome [9] was “inactive”. For the same compound, the outcome [11] was “inactive”, the outcome [12] was “inactive” and the outcome [13] was “inactive”. For the same compound, the outcome [14] was “inactive”.

With `COC(=O)NS(=O)(=O)c1ccc(N)cc1` the outcome [1] was “inactive”, the outcome [4] was “inactive” and the outcome [18] was “inactive”. For the same compound, the outcome [6] was “inactive”, the outcome [7] was “inactive” and the outcome [8] was “inactive”. The outcome [10] was “inactive”, the outcome [11] was “inactive” and the outcome [12] was “inactive”. The outcome [13] was “inactive” and the outcome [14] was “inactive”.
